# “And” between values parts separate entries of the source, which are not always exact repeats. Equal entries are not always repeated. Inconclusive results are not listed. For part of these data: Potency and affinity values are given separately. The source made the active and inactive calls. Rule as the data show it, unless noted: active = parasite load remaining mostly below about 12% (no sharp cut-off); inactive = mostly above about 10%.
# Assays:
# [1] = P. berghei load reduction in hepatocytes – cell-based, HepG2, luciferase luminescence, HepG2 viability, primary screen (AID 624349);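 also: 100% = mean of DMSO negative control wells on the same plate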; details: P. berghei liver stage in HepG2, luciferase luminescence, concentration not given here; parasite load remaining: stronger effect = lower value; viability: measured here: HepG2 viability without parasites
# [2] = molecular target: 6-phosphogluconate dehydrogenase, decarboxylating (Homo sapiens) (UniProt P52209); assay: inhibition of human phosphogluconate dehydrogenase – biochemical, recombinant enzyme, NADPH absorbance, primary screen (AID 1159550;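 active = at least 20% inhibition of 6-phosphogluconate dehydrogenase activity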); details: recombinant 6PGD, NADPH absorbance 341 nm; at 10 µM; stronger effect = higher value
# [3] = viability loss with induced miR-34 in A549 – imaging, A549 dox-inducible miR-34, nuclei and caspase counts, primary screen (AID 1347080;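 active = compounds whose cell count with miR-34 switched on is under 0.7 times the count with it off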); details: A549 miR-34 inducible, Hoechst nuclei count, 48 h
# [4] = molecular target: Mitogen-activated protein kinase 7 (Homo sapiens) (UniProt Q13164); assay: Gal4-ERK5 driven luciferase induction – cell-based, HTS, primary screen (AID 1508626;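 active = luciferase signal above three times the same-plate solvent-only control wells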;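 also: luciferase driven by Gal4-ERK5 fusion binding five Gal4 sites before minimal TATA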); details: HeLa Gal4-ERK5 transactivation, 18 h, at 5 µM, stronger effect = higher value
# [5] = molecular target: ATP-dependent translocase ABCB1 (Homo sapiens) (UniProt P08183); assay: P-glycoprotein substrate transport blockade – cell-based (AID 377; in the data active = fluorescence slope change above about 50%); details: MDR1-expressing cells, fluorescent substrate accumulation slope; stronger effect = higher value; concentration not given here
# [6] = compounds altering viability of human ES cells (AID 493140; call rule not given here;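 also: cells exposed to compounds for four days before counting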); details: human embryonic stem cell survival screen; stronger effect = higher value
# [7] = molecular target: Calcium-dependent protein kinase 1 (Plasmodium falciparum (isolate 3D7)) (UniProt P62344); assay: PfCDPK1 kinase inhibitors, biochemical, TCAMS library (AID 1159585; cut-off not given, nearly all actives have IC50 up to about 0.98 µM;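 also: inhibitors leave more ATP so luminescence rises with inhibition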); details: recombinant PfCDPK1, Kinase-Glo ATP depletion luminescence
# [8] = molecular target: Plasmodium falciparum protein kinase 6 (PK6, PF3D7_1337100) (UniProt Q8IDW1); assay: PfPK6 kinase inhibitors, biochemical, TCAMS library (AID 1159586; call rule not given here); details: recombinant PfPK6, Kinase-Glo ATP depletion luminescence
# [9] = molecular target: Protein kinase 7 (PK7), Plasmodium falciparum 3D7 (PF3D7_0213400) (UniProt Q7YTF7); assay: inhibition of Plasmodium PK7 catalytic activity – biochemical, TCAMS antimalarial set, Kinase-Glo luminescence (AID 1159587; call rule not given here); details: recombinant PfPK7, Kinase-Glo ATP depletion luminescence
# [10] = molecular target: Calcium-dependent protein kinase 4 (Plasmodium falciparum (isolate 3D7)) (UniProt Q8IBS5); assay: PfCDPK4 kinase inhibitors, biochemical, TCAMS library (AID 1159588; cut-off not given, nearly all actives have IC50 up to about 0.91 µM); details: recombinant PfCDPK4, Kinase-Glo ATP depletion luminescence
# [11] = measured here: relative caspase fold change +Dox/-Dox
# [12] = measured here: total cells with miR-34 induction, stronger effect = lower value
# [13] = measured here: total cells without miR-34 induction
# 6-phosphogluconate dehydrogenase, decarboxylating (Homo sapiens), sequence (P52209 whole entry, looked up): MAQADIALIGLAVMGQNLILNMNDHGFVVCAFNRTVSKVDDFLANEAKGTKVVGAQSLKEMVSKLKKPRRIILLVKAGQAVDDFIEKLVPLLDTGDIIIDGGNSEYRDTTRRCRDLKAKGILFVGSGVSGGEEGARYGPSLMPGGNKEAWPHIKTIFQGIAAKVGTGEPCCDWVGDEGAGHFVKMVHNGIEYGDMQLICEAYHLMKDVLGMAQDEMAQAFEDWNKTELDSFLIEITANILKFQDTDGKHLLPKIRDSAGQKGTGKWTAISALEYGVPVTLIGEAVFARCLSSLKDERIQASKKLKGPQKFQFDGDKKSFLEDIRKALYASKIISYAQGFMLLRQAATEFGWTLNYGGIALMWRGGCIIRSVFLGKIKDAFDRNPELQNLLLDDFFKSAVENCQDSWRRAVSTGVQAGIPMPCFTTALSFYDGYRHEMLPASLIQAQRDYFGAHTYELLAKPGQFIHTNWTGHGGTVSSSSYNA
# Protein kinase 7 (PK7), Plasmodium falciparum 3D7 (PF3D7_0213400), sequence (Q7YTF7 1-343): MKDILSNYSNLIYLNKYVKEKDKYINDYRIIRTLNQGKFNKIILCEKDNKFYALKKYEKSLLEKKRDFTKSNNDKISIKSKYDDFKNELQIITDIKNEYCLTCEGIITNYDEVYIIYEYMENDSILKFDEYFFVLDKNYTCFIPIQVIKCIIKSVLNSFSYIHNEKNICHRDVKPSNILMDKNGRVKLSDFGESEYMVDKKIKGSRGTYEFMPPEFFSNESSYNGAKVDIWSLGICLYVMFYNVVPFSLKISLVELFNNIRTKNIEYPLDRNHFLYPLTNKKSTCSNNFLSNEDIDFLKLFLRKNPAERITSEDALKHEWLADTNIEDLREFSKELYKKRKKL
# ATP-dependent translocase ABCB1 (Homo sapiens), sequence (P08183 whole entry, looked up): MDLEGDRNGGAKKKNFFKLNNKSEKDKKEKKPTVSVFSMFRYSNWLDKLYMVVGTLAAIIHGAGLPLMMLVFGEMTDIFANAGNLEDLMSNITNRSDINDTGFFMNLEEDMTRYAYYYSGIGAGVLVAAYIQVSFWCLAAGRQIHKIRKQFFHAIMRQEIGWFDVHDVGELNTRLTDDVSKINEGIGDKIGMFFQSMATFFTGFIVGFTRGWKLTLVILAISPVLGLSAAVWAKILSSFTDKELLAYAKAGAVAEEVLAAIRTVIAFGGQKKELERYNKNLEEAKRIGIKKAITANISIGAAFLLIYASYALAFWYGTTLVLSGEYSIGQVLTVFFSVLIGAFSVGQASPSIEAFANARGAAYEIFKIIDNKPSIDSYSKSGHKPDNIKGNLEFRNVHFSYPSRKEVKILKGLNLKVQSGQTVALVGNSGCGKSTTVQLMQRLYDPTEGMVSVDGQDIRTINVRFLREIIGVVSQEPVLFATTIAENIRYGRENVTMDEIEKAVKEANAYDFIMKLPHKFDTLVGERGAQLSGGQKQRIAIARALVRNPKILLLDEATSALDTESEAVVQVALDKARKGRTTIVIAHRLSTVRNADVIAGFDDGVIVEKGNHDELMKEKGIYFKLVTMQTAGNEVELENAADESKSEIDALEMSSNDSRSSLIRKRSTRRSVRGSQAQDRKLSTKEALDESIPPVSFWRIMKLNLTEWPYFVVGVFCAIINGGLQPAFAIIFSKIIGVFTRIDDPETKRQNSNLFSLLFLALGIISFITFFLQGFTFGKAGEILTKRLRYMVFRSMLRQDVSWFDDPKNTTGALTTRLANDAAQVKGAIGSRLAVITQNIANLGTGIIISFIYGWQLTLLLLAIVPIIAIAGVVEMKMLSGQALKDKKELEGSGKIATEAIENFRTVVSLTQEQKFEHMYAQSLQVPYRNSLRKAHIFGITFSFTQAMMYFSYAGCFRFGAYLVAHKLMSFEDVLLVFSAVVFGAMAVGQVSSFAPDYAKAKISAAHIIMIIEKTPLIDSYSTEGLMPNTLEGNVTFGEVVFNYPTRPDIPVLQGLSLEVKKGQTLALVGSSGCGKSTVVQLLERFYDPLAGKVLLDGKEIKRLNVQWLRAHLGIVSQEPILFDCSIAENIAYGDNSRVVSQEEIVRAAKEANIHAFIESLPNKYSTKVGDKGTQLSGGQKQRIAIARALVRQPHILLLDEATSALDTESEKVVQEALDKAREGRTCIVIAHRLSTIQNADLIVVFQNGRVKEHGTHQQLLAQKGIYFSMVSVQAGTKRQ
# Plasmodium falciparum protein kinase 6 (PK6, PF3D7_1337100), sequence (Q8IDW1 1-305): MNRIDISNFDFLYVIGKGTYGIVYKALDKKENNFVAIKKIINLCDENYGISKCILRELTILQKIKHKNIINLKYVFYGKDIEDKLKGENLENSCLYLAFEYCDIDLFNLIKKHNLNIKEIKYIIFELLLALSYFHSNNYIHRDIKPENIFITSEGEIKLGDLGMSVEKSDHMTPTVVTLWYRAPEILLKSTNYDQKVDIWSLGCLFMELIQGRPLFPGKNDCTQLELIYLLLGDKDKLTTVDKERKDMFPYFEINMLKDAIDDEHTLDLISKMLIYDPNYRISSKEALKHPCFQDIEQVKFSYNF
# Calcium-dependent protein kinase 1 (Plasmodium falciparum (isolate 3D7)), sequence (P62344 whole entry, looked up): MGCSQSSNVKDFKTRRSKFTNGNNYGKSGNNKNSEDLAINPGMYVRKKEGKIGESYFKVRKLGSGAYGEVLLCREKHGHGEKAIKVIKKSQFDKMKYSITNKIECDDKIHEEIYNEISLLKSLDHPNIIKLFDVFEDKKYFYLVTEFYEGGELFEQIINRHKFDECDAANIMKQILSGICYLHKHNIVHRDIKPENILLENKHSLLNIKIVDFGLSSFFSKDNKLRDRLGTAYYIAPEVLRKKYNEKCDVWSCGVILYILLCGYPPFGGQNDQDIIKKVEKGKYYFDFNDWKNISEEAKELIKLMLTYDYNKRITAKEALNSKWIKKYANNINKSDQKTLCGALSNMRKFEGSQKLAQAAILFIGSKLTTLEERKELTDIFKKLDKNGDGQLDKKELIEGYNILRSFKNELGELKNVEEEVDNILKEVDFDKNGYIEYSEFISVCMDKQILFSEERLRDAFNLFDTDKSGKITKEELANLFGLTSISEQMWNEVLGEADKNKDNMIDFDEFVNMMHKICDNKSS
# Mitogen-activated protein kinase 7 (Homo sapiens), sequence (Q13164 whole entry, looked up, the tested form may be a part): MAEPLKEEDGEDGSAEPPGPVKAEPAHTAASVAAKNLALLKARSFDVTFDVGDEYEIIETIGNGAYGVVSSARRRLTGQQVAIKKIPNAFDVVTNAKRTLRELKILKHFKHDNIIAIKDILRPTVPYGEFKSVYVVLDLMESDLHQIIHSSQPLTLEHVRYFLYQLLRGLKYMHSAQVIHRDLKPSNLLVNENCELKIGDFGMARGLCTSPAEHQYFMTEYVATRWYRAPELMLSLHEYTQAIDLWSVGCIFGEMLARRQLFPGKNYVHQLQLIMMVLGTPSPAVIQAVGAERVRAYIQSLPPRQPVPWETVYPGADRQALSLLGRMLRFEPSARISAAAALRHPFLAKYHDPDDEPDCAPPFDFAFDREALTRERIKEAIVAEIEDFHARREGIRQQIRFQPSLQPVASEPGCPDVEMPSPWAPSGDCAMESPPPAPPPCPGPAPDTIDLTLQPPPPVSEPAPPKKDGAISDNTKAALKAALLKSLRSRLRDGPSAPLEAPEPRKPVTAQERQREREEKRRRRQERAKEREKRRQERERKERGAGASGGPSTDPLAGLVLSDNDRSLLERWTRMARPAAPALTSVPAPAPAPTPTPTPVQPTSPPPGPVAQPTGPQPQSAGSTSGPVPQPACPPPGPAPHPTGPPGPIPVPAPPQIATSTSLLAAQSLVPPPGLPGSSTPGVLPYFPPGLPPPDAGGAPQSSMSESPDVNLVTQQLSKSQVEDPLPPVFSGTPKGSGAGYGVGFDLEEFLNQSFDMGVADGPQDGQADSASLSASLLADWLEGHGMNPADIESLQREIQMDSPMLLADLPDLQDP
# Calcium-dependent protein kinase 4 (Plasmodium falciparum (isolate 3D7)), sequence (Q8IBS5 whole entry, looked up): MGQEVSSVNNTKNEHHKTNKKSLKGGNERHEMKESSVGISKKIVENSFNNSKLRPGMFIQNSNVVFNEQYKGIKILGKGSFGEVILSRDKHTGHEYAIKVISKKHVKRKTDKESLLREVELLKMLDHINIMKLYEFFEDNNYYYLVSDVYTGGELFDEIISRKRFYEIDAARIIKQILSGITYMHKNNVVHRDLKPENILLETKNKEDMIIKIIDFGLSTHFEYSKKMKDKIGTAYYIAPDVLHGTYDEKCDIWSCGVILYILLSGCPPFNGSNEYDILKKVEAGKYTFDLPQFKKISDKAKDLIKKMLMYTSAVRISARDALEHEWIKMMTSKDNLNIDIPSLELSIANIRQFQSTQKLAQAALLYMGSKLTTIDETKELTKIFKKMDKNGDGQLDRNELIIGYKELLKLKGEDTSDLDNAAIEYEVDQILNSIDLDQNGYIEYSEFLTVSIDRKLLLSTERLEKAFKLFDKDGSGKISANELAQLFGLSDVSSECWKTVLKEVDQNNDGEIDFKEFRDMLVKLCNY
Structure (SMILES),parasite load remaining [1],viability [1],inhibition [2],fold change ([3]; stronger effect = lower value),"fold change [3, 11]","cell count [3, 12]","cell count [3, 13]",luciferase signal [4],fluorescence slope change [5],survival [6],outcome [7],outcome [8],outcome [9],outcome [10]
C[C@@H]1CC[C@@]2(NC1)O[C@H]1C[C@H]3[C@@H]4CC=C5C[C@@H](O)CC[C@]5(C)[C@H]4CC[C@]3(C)[C@H]1[C@@H]2C,86.7% (inactive),95.9%,11.8% (inactive),0.905 (inactive),1.06,9310,10300,48 AU (inactive),–,–,–,–,–,–
COc1ccc(CC2c3cc(OC)c(OC)cc3CCN2C)cc1OC (stereo unspecified),122% (inactive) and 66.2% (inactive),98.7% and 71.4%,-3.74% (inactive),0.878 (inactive),1.5,9520,10800,–,206% (active),6.67 (inactive),–,–,–,–
CC[C@H]1CN2CC[C@@H]1C[C@H]2[C@H](O)c1cc[n+]([O-])c2ccc(OC)cc12,–,–,–,–,–,–,–,–,–,–,inactive,inactive,inactive,inactive
